Here are results for six molecules from PubChem BioAssay (NCATS).

One experiment deals with MCC-26. The experiment is described as follows: qHTS assay to identify novel small-molecules to repurpose for Merkel cell carcinoma treatment (AID 1296009). Also: nearly all actives have a fitted effect of over 60% in size. The note with it: MCC and control cell lines, CellTiter-Glo viability, 72 h; series mostly up to 46 µM. Put shortly: (§1)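 After compound transfer in DMSO, plates were kept 72 hr at 37 degree celsius. Luminescent ATP signal from CellTiter-Glo served as viability measure, normalized against DMSO and no-cell controls.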

The test system of another experiment is MKL-1. Described as above. Particulars: MCC and control cell lines, CellTiter-Glo viability, 72 h; series mostly up to 46 µM. Put shortly:
as §1

For another experiment, the system named is MKL-2. The description is as above. Particulars: MCC and control cell lines, CellTiter-Glo viability, 72 h; series mostly up to 46 µM. Summed up:
as §1

A further experiment concerns UISO. The description is as above. The note with it: MCC and control cell lines, CellTiter-Glo viability, 72 h; series mostly up to 46 µM. Put shortly: as §1
In the next experiment the test system is WaGa. The experiment is described as above. The note with it: MCC and control cell lines, CellTiter-Glo viability, 72 h; series mostly up to 46 µM. Put shortly: as §1
The subject of a further experiment is C33A. The experiment is described as follows: Primary qHTS to identify gynecologic anti-cancer compounds using libraries of approved drugs and bioactive compounds (AID 1345084). Also: nearly all actives have a fitted effect of over 55% in size. Also: potency is read from the fitted curve at half-maximal effect. Particulars: Gynecologic cancer cell panel viability, ATPlite luminescence, 48 h; series mostly up to 57.5 µM. Put shortly:
(§2)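 Cytotoxicity screen measuring ATP content by luciferase luminescence. Each compound is applied at five concentrations for 48 h at 37 C with 5% CO2.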

The subject of another experiment is CASKI. Described as above. Particulars: Gynecologic cancer cell panel viability, ATPlite luminescence, 48 h; series mostly up to 57.5 µM. Put shortly: as §2
The next experiment relates to Es-2. The experiment is described as above. Particulars: Gynecologic cancer cell panel viability, ATPlite luminescence, 48 h; series mostly up to 57.5 µM. Put shortly:
as §2

The subject of the next experiment is HeLa. The experiment is described as above. Particulars: Gynecologic cancer cell panel viability, ATPlite luminescence, 48 h; series mostly up to 57.5 µM. Put shortly: as §2
For another experiment, the system named is Hek293T. The description is as above. Particulars: Gynecologic cancer cell panel viability, ATPlite luminescence, 48 h, control line for the selectivity index; series mostly up to 57.5 µM. Summed up:
as §2

The test system of a further experiment is JEG-3. Described as above. Particulars: Gynecologic cancer cell panel viability, ATPlite luminescence, 48 h; series mostly up to 57.5 µM. Put shortly: as §2
The test system of another experiment is OV90. The experiment is described as above. Particulars: Gynecologic cancer cell panel viability, ATPlite luminescence, 48 h; series mostly up to 57.5 µM. Summed up:
as §2

In the next experiment the test system is PA-1. The experiment is described as above. The note with it: Gynecologic cancer cell panel viability, ATPlite luminescence, 48 h; series mostly up to 57.5 µM. Summed up: as §2
The subject of another experiment is SKOV3. The experiment is described as above. Particulars: Gynecologic cancer cell panel viability, ATPlite luminescence, 48 h; series mostly up to 57.5 µM. Put shortly:
as §2

The test system of another experiment is Tov-21-G. The description is as above. The note with it: Gynecologic cancer cell panel viability, ATPlite luminescence, 48 h; series mostly up to 57.5 µM. Summed up: as §2
The next experiment deals with Tov112D. The experiment is described as above. The note with it: Gynecologic cancer cell panel viability, ATPlite luminescence, 48 h; series mostly up to 57.5 µM. Put shortly: as §2
A short description of experiment [1]: Drug repurposing screens with cells derived from glioblastoma tumor samples (AID 1345199). Also: nearly all actives have a fitted effect of over 40% in size. Particulars: GBM patient neurospheres viability, ATP luminescence, 48 h. Summed up:
(§3)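 Four patient lines of CD133+ GBM neurospheres were screened at several concentrations; hits were retested in those lines plus three slower-growing GBM lines, using 48-hour treatment and ATP-based viability.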

The next experiment has as its system astro. The description is as above. Particulars: viability, ATP luminescence, 48 h; series mostly up to 45.9 µM. Summed up: as §3
The next experiment has as its system CAOV3. The experiment is described as follows: Primary qHTS to identify gynecologic anti-cancer compounds using libraries of approved drugs and bioactive compounds (AID 1345084). Also: nearly all actives have a fitted effect of over 55% in size. Also: potency is read from the fitted curve at half-maximal effect. Particulars: Gynecologic cancer cell panel viability, ATPlite luminescence, 48 h; series mostly up to 57.5 µM. Put shortly: as §2
The mark [2] stands for this setting: at 45.9 µM (top of the series), tumour line B.
The mark [3] stands for this setting: at 45.9 µM (top of the series), tumour line D.
The mark [4] stands for this setting: at 46 µM (top of the series), tumour line A.
The mark [5] stands for this setting: at 46.1 µM (top of the series), tumour line C.
Where [6] appears, read: at 20 µM (top of the series), tumour line C.
[7] abbreviates: at 21.2 µM (top of the series), tumour line B.
Where [8] appears, read: at 21.2 µM (top of the series), tumour line D.

The structures appear in SMILES notation. Results filed as inconclusive are left out. A number with no mark means an inactive call. The source made the active and inactive calls. Calls follow the shape of the dose curve; as a rule, active = well fitted curve in the direction sought with a large enough effect; inconclusive = small, poorly fitted or top-dose-only effect, or another doubt; inactive = no such curve, though single readings can be large; an effect the other way counts as inactive or inconclusive.
% is scaled to controls: 0 for no effect and ±100 for the full control effect.

On to `CCCCN1CCCC[C@H]1C(=O)Nc1c(C)cccc1C`, for which the Potency entry in the experiment with MCC-26, in the experiment on MKL-1, in the experiment with MKL-2, in the experiment with UISO, in the experiment with WaGa and in the experiment on C33A was “inactive” each time. In addition, the Potency result in the experiment with CASKI, in the experiment with Es-2, in the experiment on HeLa, in the experiment on Hek293T, in the experiment with JEG-3 and with OV90 was “inactive” each time. For the same molecule, the Potency entry with PA-1, in the experiment on SKOV3, in the experiment with Tov-21-G, with Tov112D and in the experiment on astro was “inactive” each time. Further, the activity, negative = cell killing in [1] (setting [2]) is -6.49%; in experiment [1] (setting [3]), -12.7%; in experiment [1] (setting [4]) it was -27.7%; in experiment [1] (setting [5]), 5.13%.

As for `CCCn1cnc2c1c(=O)n(CCCCC(C)=O)c(=O)n2C`, the Potency entry in the experiment with MCC-26, in the experiment with MKL-1, in the experiment with MKL-2, in the experiment with UISO, in the experiment with WaGa and in the experiment with C33A was “inactive” throughout. For the same molecule, the Potency entry in the experiment with CASKI, with Es-2, in the experiment on HeLa, in the experiment on Hek293T, in the experiment with JEG-3 and in the experiment with OV90 was “inactive” throughout. Also, the Potency result in the experiment on PA-1, with SKOV3, in the experiment with Tov-21-G, with Tov112D and in the experiment on astro was “inactive” throughout. Moreover, the activity, negative = cell killing in experiment [1] (setting [2]) is -7.91%; in experiment [1] (setting [3]), -10.9%; in experiment [1] (setting [4]), -20.8%; in experiment [1] (setting [5]), 14.2%.

As to `C[C@]12CC[C@@H]3c4ccc(O)cc4CC[C@H]3[C@@H]1CCC2=O`, the Potency result in the experiment on MCC-26, in the experiment on MKL-1, in the experiment with MKL-2, in the experiment on UISO, in the experiment on WaGa and with C33A was “inactive” each time. Besides, the Potency result with CAOV3, in the experiment with CASKI, in the experiment on Es-2, with Hek293T, in the experiment with JEG-3 and with OV90 was “inactive” in each case. Further, the Potency entry in the experiment with PA-1, in the experiment on SKOV3, with Tov-21-G, with Tov112D and in the experiment on astro was “inactive” throughout. Further, the Potency with HeLa is 28.2 µM (active). For the same molecule, the activity, negative = cell killing is -16.5% in experiment [1] (setting [2]), -20.7% in experiment [1] (setting [3]) and -9.33% in [1] (setting [5]).

Consider `CS(=O)(=O)c1ccc([C@@H](O)[C@@H](CF)NC(=O)C(Cl)Cl)cc1`, for which the Potency result with MCC-26, in the experiment on MKL-1, in the experiment on MKL-2, with UISO, with WaGa and with C33A was “inactive” throughout. The Potency result in the experiment with CAOV3, with CASKI, with Es-2, in the experiment on HeLa, in the experiment with Hek293T and in the experiment with JEG-3 was “inactive” throughout. Moreover, the Potency result with OV90, in the experiment on PA-1, in the experiment on SKOV3, in the experiment on Tov112D and with astro was “inactive” throughout. The activity, negative = cell killing in [1] (setting [6]) was -23.2%; in [1] (setting [7]), -19.6%; in experiment [1] (setting [8]), -7.33%.

As to `COc1ccc2c(c1)C(=O)N(CCc1ccc(S(=O)(=O)NC(=O)NC3CCCCC3)cc1)C(=O)C2(C)C`, the Potency result with MCC-26, in the experiment on MKL-1, with MKL-2, in the experiment with UISO, with WaGa and in the experiment with C33A was “inactive” in each case. Also, the Potency entry in the experiment with CASKI, in the experiment on Es-2, in the experiment on HeLa, with Hek293T, with JEG-3 and in the experiment on OV90 was “inactive” each time. In addition, the Potency result in the experiment with PA-1, with SKOV3, in the experiment with Tov-21-G, with Tov112D and in the experiment on astro was “inactive” throughout. For the same molecule, the activity, negative = cell killing in [1] (setting [6]) was -4.28%; in [1] (setting [7]), -10.5%; in experiment [1] (setting [8]), -7.62%.

With `Nc1cc(=O)[nH]c(N)n1`, the Potency entry with MCC-26, in the experiment with MKL-1, in the experiment with MKL-2, with UISO, with WaGa and with C33A was “inactive” throughout. Moreover, the Potency result with CAOV3, with Es-2, with HeLa, in the experiment with Hek293T, in the experiment on JEG-3 and with OV90 was “inactive” throughout. The Potency entry in the experiment with SKOV3, with Tov-21-G, in the experiment on Tov112D and with astro was “inactive” in each case. Further, the activity, negative = cell killing in [1] (setting [2]) was 1%; in experiment [1] (setting [3]) it was -2.29%; in experiment [1] (setting [4]), -24.4%; in experiment [1] (setting [5]), 6.18%.
